Experimental data taken from the supplement of paper PMC10646978.
± gives the standard deviation.

Columns and labels:
Settings in all cases: modulator concentration 10 µM
[1] = system: RAW-Dual (murine macrophage reporter line); experiment: NF-kB reporter (SEAP) activity fold change vs agonist alone; higher = enhanced NF-kB activity
In short: (§1)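 RAW-Dual murine macrophage reporter cells were plated at 50 000 per well in 384-well plates, pin-transferred compound to 10 μM final, and pre-incubated for 1 hour at 37 °C before a PRR agonist was added and the cells incubated overnight. NF-κB activity was read from supernatant SEAP with QUANTI-Blue at 620 nm absorbance, and IRF activity from Lucia luciferase with QUANTI-Luc by luminescence. Each signal was expressed as fold change by dividing by the mean agonist-only control on the same plate. Two replicate plates were averaged, with errors obtained by propagation.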

[2] = system: RAW-Dual (murine macrophage reporter line); experiment: IRF reporter (Lucia luciferase) activity fold change vs agonist alone; higher = enhanced IRF activity
In short: as §1

[3] = system: RAW-Dual (murine macrophage reporter line); experiment: viability score (confluency relative to resting cells, overnight) (fraction); higher = more viable, active = viable (0.7 or more)
In short: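 Overnight exposure to 10 μM final compound was carried out on RAW-Dual macrophages in 384-well plates. IncuCyte software generated two confluency masks over all wells imaged with IncuCyte. The viability score gives confluency in relation to resting cells. A compound met the cutoff if each mask exceeded 70% of resting cells.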

[4] = agonist: CpG ODN 1826 0.5 ug/mL

Row | SMILES | NF-kB reporter [1, 4] | NF-kB reporter ([1]; agonist: LPS 0.1 ug/mL) | NF-kB reporter ([1]; agonist: MPLA […]) | IRF reporter ([2]; agonist: 3'3'-cGAMP 10 ug/mL) | IRF reporter ([2]; agonist: LPS 0.1 ug/mL) | IRF reporter ([2]; agonist: MPLA […]) | viability score [3]
1 | O=C(O)c1cc(O)c(O)c(O)c1 | 0.306 ± 0.013 | 0.876 ± 0.078 | 0.749 ± 0.062 | 0.594 ± 0.03 | 1.16 ± 0.2 | 0.97 ± 0.27 | 1.02 (active)
2 | O=c1[nH][nH]c(=O)c2c(N=Cc3cc4c(cc3[N+](=O)[O-])OCO4)cccc12 | 0.878 ± 0.082 | 0.823 ± 0.074 | 0.961 ± 0.096 | 0.983 ± 0.031 | 1.13 ± 0.18 | 1.22 ± 0.28 | 0.995 (active)
3 | CC(C)(C)C(=O)Oc1ccc(S(=O)(=O)Nc2ccccc2C(=O)NCC(=O)O)cc1 | 0.755 ± 0.05 | 1.07 ± 0.086 | 1.18 ± 0.063 | 1.1 ± 0.064 | 1.09 ± 0.26 | 1.38 ± 0.47 | 0.972 (active)
4 | CCOc1ccc(N2CCN(CC(=O)O)C2=O)cc1 | 1.15 ± 0.32 | 1.06 ± 0.11 | 1.02 ± 0.1 | 0.917 ± 0.063 | 0.968 ± 0.12 | 1.15 ± 0.21 | 0.997 (active)
5 | CCOc1ccc(OCCCCOc2cccc(C)c2)cc1 | 0.961 ± 0.094 | 1.11 ± 0.074 | 0.932 ± 0.082 | 1 ± 0.051 | 1.27 ± 0.18 | 1.07 ± 0.068 | 1.01 (active)
6 | COc1cc2nccc(Oc3ccc(NC(=O)C4(C(=O)Nc5ccc(F)cc5)CC4)cc3)c2cc1OC.O=C(O)C[C@H](O)C(=O)O | 0.56 ± 0.046 | 0.51 ± 0.026 | 0.696 ± 0.019 | 0.103 ± 0.0071 | 0.317 ± 0.031 | 0.337 ± 0.027 | 0.842 (active)
7 | Nc1ccc(S(=O)(=O)NCCO)cc1 | 0.983 ± 0.07 | 1.06 ± 0.12 | 0.996 ± 0.068 | 0.973 ± 0.042 | 1.4 ± 0.12 | 1.07 ± 0.11 | 1 (active)
8 | CNC(=O)[C@H](Cc1ccccc1)NC(=O)[C@H](CC(C)C)[C@H](CSc1cccs1)C(=O)NO | 1.23 ± 0.093 | 1.22 ± 0.13 | 1.01 ± 0.048 | 0.96 ± 0.15 | 1.05 ± 0.15 | 0.947 ± 0.28 | 0.999 (active)
9 | NCC(O)CNCCc1ccccc1 (stereo not given) | 0.782 ± 0.067 | 1.02 ± 0.13 | 1.22 ± 0.069 | 0.575 ± 0.021 | 1.12 ± 0.12 | 1.02 ± 0.093 | 1 (active)
10 | COC(=O)C1=C(C)N(c2ccc(F)cc2)C(=O)C1 | 1 ± 0.092 | 0.811 ± 0.08 | 0.813 ± 0.071 | 0.516 ± 0.025 | 0.865 ± 0.068 | 0.505 ± 0.065 | 1.01 (active)
11 | O=C1CSC(=S)N1N=Cc1ccc(O)c([N+](=O)[O-])c1 | 0.956 ± 0.091 | 1.1 ± 0.11 | 0.97 ± 0.084 | 1.04 ± 0.027 | 1.75 ± 0.36 | 1.1 ± 0.17 | 0.994 (active)
12 | CN(C)CCCN1c2ccccc2Sc2ccccc21.Cl | 0.791 ± 0.075 | 0.956 ± 0.12 | 1.25 ± 0.054 | 0.719 ± 0.051 | 0.994 ± 0.07 | 0.798 ± 0.069 | 0.534 (inactive)
13 | CCSC1=C(C#N)C2(CCCC2)C(C#N)C(=O)N1 (stereo not given) | 1.13 ± 0.18 | 0.964 ± 0.086 | 0.91 ± 0.081 | 0.789 ± 0.021 | 1.34 ± 0.2 | 1.42 ± 0.23 | 0.988 (active)
14 | Cc1ccccc1N(CC(=O)NCCSc1ccc(Cl)cc1)S(=O)(=O)c1ccccc1 | 0.66 ± 0.079 | 1.01 ± 0.056 | 0.851 ± 0.056 | 0.64 ± 0.034 | 1.4 ± 0.11 | 1.1 ± 0.13 | 1 (active)
15 | CC1CC2(NC(=O)NC2=O)C(C)CN1C (stereo not given) | 0.933 ± 0.061 | 1.01 ± 0.088 | 0.87 ± 0.053 | 0.99 ± 0.034 | 1.34 ± 0.2 | 1.21 ± 0.15 | 1 (active)
